Laboratory results taken from PubChem BioAssay (EPA / NIEHS).
Inconclusive results are not listed. Calls of active or inactive are those of the source. Rule for the calls: active = hit-call score of the fitted dose curve at least 0.9, where 1 is the maximum; inactive = score below 0.9.

The compounds below were run on ABC Transporter (ABCB11), ABCB11 (gene 8647) (assay: CLD_ABCB11_24hr: CellzDirect (CLD) Gene Expression Assay for ABC Transporter (ABCB11) at 24 hours (AID 2283674)).
Procedure: CLD_24hr is a cell-based, multiplexed-readout assay that uses hepatocyte, a human liver primary cell, with measurements taken at 24 hours after chemical dosing in a 96-well plate.CLD_ABCB11_24hr is one of 16 assay component(s) measured or calculated from the CLD_24hr assay. It is designed to make measurements of mRNA induction, a form of inducible reporter, as detected with chemiluminescence signals by Quantitative Nuclease Protection Assay (qNPA) technology.Data from the assay component CLD_ABCB11_24hr was analyzed at the endpoint, CLD_ABCB11_24hr, in the positive analysis fitting direction relative to DMSO as the negative control and baseline of activity. Using a type of inducible reporter, gain-of-signal activity can be used to understand changes in the reporter gene as they relate to the gene ABCB11. Furthermore, this assay endpoint can be referred to as a primary readout. To generalize the intended target to other relatable targets, this assay endpoint is annotated to the transporter intended target family, where subfamily is ABC transporter.
Human hepatocyte cultures were treated daily for two consecutive days with fresh dosing solutions containing appropriate concentrations of the 320 ToxCast chemicals (chemical identities were blinded to CellzDirect and other ToxCast collaborators), vehicle control (0.2% DMSO), and positive control inducers as summarized in Table 1. Due to the large number of treatment groups and chemicals examined, the ToxCast chemicals were divided into two groups (spanning two independent cultures of hepatocytes from separate donor preparations (Hu778: ToxCast plates 1 and 2; Hu776: ToxCast plates 3 and 4). Each preparation of human hepatocyte cultures was treated with respective vehicle control, medium only control, set of six positive controls/reference chemicals for the five hepatic receptor pathways, and a subset of eight of the ToxCast chemicals (indoxacarb, pyrithiobac-sodium, norflurazon, cyhalofop-butyl, methomyl, thiram, acetochlor, and propiconazole). These replicate data, coupled with internal replicates designed within the blinded ToxCast chemical library, provided additional data to evaluate interindividual differences between hepatocyte preparations and their potential impact on chemical profiles.Cell morphology and integrity were evaluated using phase-contrast microscopy as an indicator of hepatocyte cell health (Tyson & Green, 1987). Cultures for each treatment group (i.e., media, vehicle [0.2% DMSO], positive control inducers [multiple concentrations], and the ToxCast chemicals [multiple concentrations]) were observed and cell morphology was assessed relative to vehicle control cultures at each harvest time point (0, 6, 24, or 48 h). […] Images were evaluated at the conclusion of the study to assess changes in cell integrity and account for the effects of chemical exposure on uncharacteristic changes in concentration-dependent gene expression profiles. The results from these determinations of apparent cytotoxicity were annotated (yes/no) alongside the corresponding qNPA data for reference.At the conclusion of each treatment period, hepatocyte cultures (96-well) were washed with 1 volume of HBSS, lysed by addition of 25 ul ArrayPlate lysis buffer (HTG, Tucson, AZ), and 70 ul/well of Denaturation Oil, denatured by incubation at 95C for 10 min, and frozen at approximately -70C until analysis by nuclease protection assay (qNPA) (Roberts et al., 2007). For qNPA analysis, cell lysates were thawed at 50C for approximately 30 min, qNPA probes were added, and samples were incubated at 95C for 10 min to begin the detection process by denaturing the target RNA, dissociating the duplexes and secondary structure hybridization. At the conclusion of the hybridization period, S1 nuclease reagent was added to each sample to digest all nonprotected nucleotides at 50C for 60-90 min. […]
In the case of `COC(=O)C(C)Oc1ccc(Oc2ccc(Cl)cc2Cl)cc1` (stereo unspecified), the outcome is reported as “inactive”. In the case of `CCc1nn(C)c(C(=O)NCc2ccc(C(C)(C)C)cc2)c1Cl`, the AC50 is reported as 34.8 µM (active). `CN(C)C(=S)SSC(=S)N(C)C` was tested, and the outcome was “inactive”. `CCCN(CCC)c1c([N+](=O)[O-])cc(S(N)(=O)=O)cc1[N+](=O)[O-]` was tested, and the outcome was “inactive”. In the case of `COC(=O)N(OC)c1ccccc1COc1ccn(-c2ccc(Cl)cc2)n1`, the AC50 is reported as 6.18 µM (active). `CCCCOC(=O)c1ccccc1C(=O)OCCCC` was tested, and the outcome was “inactive”. In the case of `C=CC1(C)OC(=O)N(c2cc(Cl)cc(Cl)c2)C1=O` (stereo unspecified), the outcome is reported as “inactive”. With `Oc1ccccc1-c1ccccc1` the outcome was “inactive”. In the case of `CC(C)(C)c1ccc(CSc2cnn(C(C)(C)C)c(=O)c2Cl)cc1`, the outcome is reported as “inactive”. `COc1nc(C)nc(NC(=O)NS(=O)(=O)c2ccccc2Cl)n1` was tested, and the outcome was “inactive”. For `O=C(O)c1nc(Cl)ccc1Cl`, the outcome was “inactive”. In the case of `COC(=O)c1ccccc1C(=O)OC`, the outcome is reported as “inactive”. With `COc1nc(C)nc(NC(=O)NS(=O)(=O)c2ccccc2CCC(F)(F)F)n1` the outcome was “inactive”. With `C#CCOS(=O)OC1CCCCC1Oc1ccc(C(C)(C)C)cc1` (stereo unspecified) the outcome was “inactive”. With `CCCCC(CC)COC(=O)c1ccccc1C(=O)OCC(CC)CCCC` (stereo unspecified) the outcome was “inactive”. For `COP(=S)(OC)Oc1nc(Cl)c(Cl)cc1Cl`, the outcome was “inactive”.
